From PubChem BioAssay AID1259240 (Keith Lab, Institute of Cancer Science, University of …, 2017) come the findings set out here.

The structures appear in SMILES notation. Calls of active or inactive are those of the source. Rule as the data show it: active = fold change mostly below about -2 (no sharp cut-off); inactive = mostly above about -1.8.

A short description of the test: TERT promoter activity modulators, primary screen, cell-based, luciferase reporter, human (AID 1259240). Conditions: A2780 TERT promoter luciferase reporter, 16 h; at 20 µM, fold versus average of vehicle-only wells. Background: Reporter assays use an easily measured gene product as a stand-in for the process of interest.
Turning to `COc1ccc(NC(=O)CSc2nc(-c3ccco3)cc(C(F)(F)F)n2)c(OC)c1`, the fold change is -1.96 (inactive).
Same read-out and setting: the figure for `CCOc1cc(C2c3c(oc4ccc(F)cc4c3=O)C(=O)N2Cc2ccc(F)cc2)ccc1O` (stereo unspecified) is -3.2 (active); for `CN1CCc2c(sc3c2C(=O)NC(c2ccc(OC(=O)c4ccccc4Cl)cc2)N3)C1` (stereo unspecified) it is -1.85 (inactive).
In the case of `CCOC(=O)Cn1c(=O)oc2cc(S(=O)(=O)NCCC(C)C)ccc21`, the fold change was -1 (inactive).
In the case of `CCCCNc1nc2c(c(=O)[nH]c(=O)n2C)n1CCO`, the fold change was -1.67 (inactive).
The same measure, in the same setting: as for `O=C(NC1CCCC1)C1CCC(CNS(=O)(=O)c2cccc3nsnc23)CC1` (stereo unspecified), the figure is -1.64 (inactive); as for `CCOC(=O)N1CCN(c2c(NCC3CCCO3)c(=O)c2=O)CC1` (stereo unspecified), 1.16 (inactive).
The same measure, in the same setting: the figure for `O=C(NCc1cccnc1)c1cccc(NC2=NC3CS(=O)(=O)CC3S2)c1` (stereo unspecified) is -1.24 (inactive).
With `CC(C)CCSc1nc(-c2ccc([N+](=O)[O-])cc2)nc2c1c(=O)n(C)c(=O)n2C`, the fold change was 1.2 (inactive).
With `O=C(CN1C(=O)c2ccccc2C1=O)Nc1nccs1`, the fold change is -1.42 (inactive).
On the same count and under the same terms, the figure for `COc1cc2[nH]c(=O)n(CC3CCCO3)c(=O)c2cc1OC` (stereo unspecified) is 1.01 (inactive); for `Cc1cc(C)c(C#N)c(SCC(=O)Nc2nc(-c3ccccc3)ns2)n1` it is -1.27 (inactive).
On the same count and under the same terms, the figure for `Cc1ccc(C(C)C)cc1OCC(O)Cn1cnc2ccccc21` (stereo unspecified) is -1.17 (inactive); for `CCOC(=O)C1CCCN(c2c(N3CC(C)CC(C)C3)c(=O)c2=O)C1` (stereo unspecified) it is -1.11 (inactive).
For the molecule `O=c1[nH]cnc2c1c(-c1ccccc1)cn2-c1ccc(F)cc1`, the result was inactive.
Turning to `O=c1oc2cc(O)ccc2cc1S(=O)(=O)c1ccccc1`, the fold change is -1.16 (inactive).
